Among the data in PubChem BioAssay (NCATS) are Potency and activity change, negative = cytotoxicity values, retold here.

The test system of one assay is C33A. Kind of assay: Primary qHTS to identify gynecologic anti-cancer compounds using libraries of approved drugs and bioactive compounds (AID 1345084). Also: nearly all actives have a fitted effect of over 55% in size. As to activity change, negative = cytotoxicity: % is scaled to controls: 0 for no effect and ±100 for the full control effect. The settings on record: Gynecologic cancer cell panel viability, ATPlite luminescence, 48 h; series mostly up to 57.5 µM. The essentials: (§1)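 Cytotoxicity screen measuring ATP content by luciferase luminescence. Each compound is applied at five concentrations for 48 h at 37 C with 5% CO2.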

The test system of the next assay is CAOV3. The description is as above. Particulars: Gynecologic cancer cell panel viability, ATPlite luminescence, 48 h; series mostly up to 57.5 µM. The essentials:
as §1

A further assay deals with CASKI. The description is as above. The settings on record: Gynecologic cancer cell panel viability, ATPlite luminescence, 48 h; series mostly up to 57.5 µM. The essentials:
as §1

The next assay concerns Es-2. Described as above. The settings on record: Gynecologic cancer cell panel viability, ATPlite luminescence, 48 h; series mostly up to 57.5 µM. The essentials: as §1
In the next assay the test system is HeLa. The description is as above. The settings on record: Gynecologic cancer cell panel viability, ATPlite luminescence, 48 h; series mostly up to 57.5 µM. The essentials:
as §1

A further assay relates to Hek293T. The description is as above. The settings on record: Gynecologic cancer cell panel viability, ATPlite luminescence, 48 h, control line for the selectivity index; series mostly up to 57.5 µM. The essentials:
as §1

A further assay relates to JEG-3. The assay is described as above. The settings on record: Gynecologic cancer cell panel viability, ATPlite luminescence, 48 h; series mostly up to 57.5 µM. The essentials:
as §1

Another assay has as its system OV90. The assay is described as above. The settings on record: Gynecologic cancer cell panel viability, ATPlite luminescence, 48 h; series mostly up to 57.5 µM. The essentials: as §1
A further assay relates to PA-1. The description is as above. Particulars: Gynecologic cancer cell panel viability, ATPlite luminescence, 48 h; series mostly up to 57.5 µM. The essentials:
as §1

In another assay the test system is SKOV3. The assay is described as above. Particulars: Gynecologic cancer cell panel viability, ATPlite luminescence, 48 h; series mostly up to 57.5 µM. The essentials: as §1
Another assay has as its system Tov-21-G. The description is as above. Particulars: Gynecologic cancer cell panel viability, ATPlite luminescence, 48 h; series mostly up to 57.5 µM. The essentials: as §1
The next assay relates to Tov112D. Described as above. Particulars: Gynecologic cancer cell panel viability, ATPlite luminescence, 48 h; series mostly up to 57.5 µM. The essentials: as §1
Assay [1] in a line: qHTS assay to identify inhibitors of the type 1 interferon - major histocompatibility complex class I in skeletal muscle: Counter screen cell viability and HiBit confirmation (AID 1347412). Also: nearly all actives have a fitted effect of over 60% in size. The settings on record: iHSKM muscle cells + IFN-b, HiBiT or CellTiter-Glo, 24 h; Viability. The essentials: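 CRISPR HLA-B*08:01-HiBit immortalized human myoblasts (C25cl48) stimulated with 4 ng/ml IFN-beta and compounds (12-point 1:3, top 46 uM final) for 24 h at 37 C. Duplicate plates read by HiBit lytic luminescence or CellTiter Glo ATP.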

Results filed as inconclusive are left out. Unmarked numbers belong to inactive results. The source made the active and inactive calls. Calls follow the shape of the dose curve; as a rule, active = well fitted curve in the direction sought with a large enough effect; inconclusive = small, poorly fitted or top-dose-only effect, or another doubt; inactive = no such curve, though single readings can be large; an effect the other way counts as inactive or inconclusive.
Potency is read from the fitted curve at half-maximal effect.

Regarding `CCOc1ccc(-n2c([C@@H](C)N(Cc3cccnc3)C(=O)Cc3ccc(OC(F)(F)F)cc3)nc3ncccc3c2=O)cc1`, the Potency result with C33A, in the assay on CAOV3, in the assay on CASKI, with Es-2, with HeLa and in the assay on Hek293T was “inactive” in each case. Also, the Potency entry with JEG-3, in the assay on OV90, with PA-1, in the assay with SKOV3, in the assay on Tov-21-G and in the assay with Tov112D was “inactive” each time.
In the case of `CC(C)c1ccc(NC(=O)Cn2cnc3c2c(=O)n(C)c(=O)n3C)cc1`, the Potency entry in the assay with C33A, in the assay with CAOV3, with CASKI, in the assay with Es-2, in the assay on HeLa and with Hek293T was “inactive” each time. Also, the Potency result in the assay with JEG-3, in the assay on OV90, with PA-1, in the assay on SKOV3, in the assay on Tov-21-G and in the assay with Tov112D was “inactive” each time.
With `CC[C@@H](Nc1c(Nc2cccc(C(=O)N(C)C)c2O)c(=O)c1=O)c1cc(C(C)C)co1`, the Potency result in the assay on C33A, in the assay with CAOV3, in the assay with CASKI, with Es-2, in the assay with HeLa and in the assay on Hek293T was “inactive” throughout. Also, the Potency entry in the assay with JEG-3, in the assay on OV90, with PA-1, in the assay with SKOV3, in the assay with Tov-21-G and in the assay with Tov112D was “inactive” in each case.
In the case of `C[C@]12CC[C@@H]3c4ccc(O)c(O)c4CC[C@H]3[C@@H]1CCC2=O`, the Potency entry in the assay on C33A, in the assay on CAOV3, with CASKI, in the assay with Es-2, with HeLa and in the assay with Hek293T was “inactive” throughout. Besides, the Potency result in the assay with JEG-3, in the assay on OV90, in the assay on PA-1, in the assay with SKOV3, in the assay with Tov-21-G and in the assay on Tov112D was “inactive” in each case.
On to `Cc1ccc(N2CCN(CCC3NC(=O)c4ccccc43)CC2)cc1C` (stereo unspecified), for which the Potency entry with C33A, in the assay on CAOV3, in the assay on CASKI, in the assay with Es-2, in the assay on HeLa and in the assay with Hek293T was “inactive” throughout. Besides, the Potency result in the assay with JEG-3, in the assay with OV90, in the assay with PA-1, with SKOV3, in the assay on Tov-21-G and in the assay with Tov112D was “inactive” in each case.
Take `CC(C)CCNc1ncccc1C(=O)N1CCN(Cc2ccccc2)CC1`: the Potency entry in the assay with C33A, with CAOV3, with CASKI, with Es-2, in the assay on HeLa and in the assay with Hek293T was “inactive” in each case. Further, the Potency result in the assay on JEG-3, in the assay on OV90, in the assay on PA-1, in the assay with SKOV3, with Tov-21-G and in the assay with Tov112D was “inactive” in each case.
For `CC(=O)O[C@@H]1C[C@]2(C)[C@@]3(CCC4[C@@]5(C)CC[C@H](O[C@@H]6O[C@H](C(=O)O)[C@@H](O)[C@H](OC7OC(CO)C(O)C(O)[C@H]7O[C@@H]7O[C@@H](C)[C@H](O)[C@@H](O)[C@H]7O[C@@H]7OC[C@](O)(CO)[C@H]7O)[C@H]6OC6OC(CO)C(O)C(O)C6O)C(C)(C)C5CC[C@]42C)OC[C@@]12CCC(C)(C)CC23` (stereo partly specified), the activity change, negative = cytotoxicity with C33A was 2.65% [at 6.55 µM]; with CAOV3 it was 0.174% [at 6.55 µM]; in the assay with CASKI, 16.9% [at 6.55 µM]; with Es-2 it was -3.44% [at 6.55 µM]; in the assay with HeLa, -0.755% [at 6.55 µM]; in the assay on Hek293T, -10.7% [at 6.55 µM]. The activity change, negative = cytotoxicity in the assay on JEG-3 is -4.85% [at 6.55 µM]; with OV90, -14.9% [at 6.55 µM]; in the assay on PA-1 it was -13% [at 6.55 µM]; in the assay on SKOV3 it was 27.9% [at 6.55 µM]; in the assay on Tov-21-G it was -2.25% [at 6.55 µM]; in the assay on Tov112D, -4.27% [at 6.55 µM].
As to `CC(=O)[C@H]1CC[C@H]2[C@@H]3CC=C4C[C@@H](OS(=O)(=O)O)CC[C@]4(C)[C@H]3CC[C@]12C`, the Potency result in the assay on C33A, in the assay with CAOV3, in the assay with CASKI, in the assay with Es-2, with HeLa and in the assay with Hek293T was “inactive” each time. Moreover, the Potency result with JEG-3, in the assay with OV90, in the assay on PA-1, with SKOV3, in the assay on Tov-21-G and with Tov112D was “inactive” throughout.
As for `COc1cccc(N2CCN(C3=Nc4c(F)cccc4[C@H](CC(=O)O)N3c3cc(C(F)(F)F)ccc3OC)CC2)c1`, the Potency result with C33A, in the assay on CAOV3, in the assay with CASKI, in the assay with Es-2, with HeLa and in the assay on Hek293T was “inactive” throughout. The Potency result in the assay with JEG-3, in the assay with OV90, in the assay on PA-1, in the assay with SKOV3, with Tov-21-G and with Tov112D was “inactive” throughout.
Regarding `CCN(CC)C(=O)C(c1ccccc1)N1CCN(c2ccc(NC(=O)c3ccccc3-c3cccnc3)cc2F)CC1` (stereo unspecified), the Potency result in the assay with C33A, in the assay with CAOV3, in the assay on CASKI, with Es-2, in the assay on HeLa and in the assay with Hek293T was “inactive” in each case. Besides, the Potency entry in the assay on JEG-3, in the assay with OV90, in the assay on PA-1, in the assay with SKOV3, in the assay on Tov-21-G and in the assay on Tov112D was “inactive” throughout.
Regarding `COc1ccc(S(=O)(=O)N2CCC[C@H]2C(=O)Nc2cc(C)cc(C)c2)cc1`, the Potency result in the assay on C33A, with CAOV3, with CASKI, in the assay with Es-2, in the assay on HeLa and in the assay with Hek293T was “inactive” throughout. The Potency entry in the assay on JEG-3, in the assay on OV90, in the assay on PA-1, with SKOV3 and with Tov112D was “inactive” each time.
As for `Cc1cc(-c2nc3cc(F)ccc3s2)ccc1NC(=O)[C@@H](N)CCCCN`, the Potency with C33A was 17.8 µM (active); in the assay with CAOV3 it was 28.2 µM (active); in the assay with CASKI, 14.1 µM (active); in the assay with Es-2, 15.8 µM (active); in the assay with HeLa, 14.1 µM (active); in the assay on Hek293T it was 12.6 µM (active). Further, the Potency is 14.1 µM (active) with JEG-3; 8.91 µM (active) with OV90; 10 µM (active) in the assay on PA-1; 11.2 µM (active) in the assay with SKOV3; 14.1 µM (active) in the assay with Tov-21-G; 15.8 µM (active) in the assay with Tov112D. Moreover, the Potency in [1] is 22.2 µM (active).
In the case of `CCC(C)c1ccc(NC(=O)Cn2cnc3c2c(=O)n(C)c(=O)n3C)cc1` (stereo unspecified), the Potency entry in the assay on C33A, with CAOV3, in the assay on CASKI, in the assay with Es-2, in the assay with HeLa and in the assay with Hek293T was “inactive” in each case. Moreover, the Potency result with JEG-3, with OV90, in the assay on PA-1, with SKOV3, in the assay with Tov-21-G and in the assay with Tov112D was “inactive” each time.
